Out of some 96,000 compounds screened, about 19,000 (20%) were called active.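 How the source made its calls: active means blocking of liver enzyme CYP2C9 beyond about 50% at 5 µM (limit read from the data); inactive means the rest.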 The list is a sample of the results.
target: Cytochrome P450 2C9 (Homo sapiens) (UniProt P11712); assay: blockers of cytochrome P450 2C9 activity – biochemical, luminescence, ADME assay, primary screen (AID 777); conditions: CYP2C9 Supersomes, luciferin-H conversion, at 5 µM, hits give high values
Sequence (P11712 whole entry, looked up): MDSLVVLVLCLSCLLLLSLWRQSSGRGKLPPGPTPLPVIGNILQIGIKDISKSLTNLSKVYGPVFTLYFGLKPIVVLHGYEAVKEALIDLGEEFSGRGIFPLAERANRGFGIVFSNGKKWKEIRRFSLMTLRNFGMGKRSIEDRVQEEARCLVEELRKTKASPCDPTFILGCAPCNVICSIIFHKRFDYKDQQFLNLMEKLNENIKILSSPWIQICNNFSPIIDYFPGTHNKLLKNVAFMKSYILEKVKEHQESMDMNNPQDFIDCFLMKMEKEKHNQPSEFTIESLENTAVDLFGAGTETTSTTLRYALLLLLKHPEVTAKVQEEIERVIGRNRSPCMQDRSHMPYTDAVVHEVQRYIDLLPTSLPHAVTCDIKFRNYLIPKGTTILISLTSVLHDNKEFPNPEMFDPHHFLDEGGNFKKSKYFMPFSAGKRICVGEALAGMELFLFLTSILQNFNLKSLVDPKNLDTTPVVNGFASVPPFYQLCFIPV

inhibition, active:
CCn1c(SCC(=O)Nc2ccc(OC)c(OC)c2)nnc1-c1c[nH]c2ccccc12 93.3%
CC(C)C[C@H](NC(=O)NCCc1ccc(Cl)cc1)C(=O)O 59.9%
O=C(CSc1nc2ncccc2[nH]1)Nc1ccc2c(c1)OCCO2 95.5%
COc1ccc(CCN2C(=O)c3[nH]nc(-c4ccccc4O)c3C2c2ccc(C)cc2)cc1OC (stereo unspecified) 58%
CCOC(=O)CSc1nc2c(sc(=S)n2CCc2ccccc2)c(=O)n1Cc1ccco1 66.9%
Cc1ccc(-c2nnn(CC(=O)N(CCO)C(C(=O)NC(C)(C)C)c3ccncc3)n2)cc1 (stereo unspecified) 76.1%
O=C(CCCn1c(SCC(=O)c2ccc(F)cc2)nc2ccccc2c1=O)NCc1ccco1 95%
COc1ccc(S(=O)(=O)N(CCCN2CCCC2=O)Cc2cc3c(C)ccc(C)c3[nH]c2=O)cc1 85.6%
CC1=CC(C)(C)N(C(=O)CSc2nccn2C)c2cc(C)ccc21 61.4%
NC(=O)C1(N2CCCCC2)CCN(C(=O)c2ccc(C#Cc3ccccc3)o2)CC1 71.6%
Cc1cccc2cc(CN(Cc3nnnn3Cc3ccccc3)C3CCCC3)c(=O)[nH]c12 91.5%
O=S(=O)(c1cccc(S(=O)(=O)N2CCC(n3nnc4ccccc43)CC2)c1)N1CCCCC1 88.3%
CC(=NCc1ccco1)c1c(C(F)(F)F)[nH]n(-c2nc3ccccc3s2)c1=O 64.2%
CCOC(=O)CCc1c(C)c2ccc(OCc3nn[nH]n3)c(C)c2oc1=O 86.3%
O=C(CN1C(=O)CC(c2ccccc2)=Nc2ccccc21)NC1CCCCC1 52.3%
C=CCNC(=O)CSc1nc2sc(C)c(C)c2c(=O)[nH]1 58.1%
CN(C)c1ccc(/C=C2\NC(=S)N(Cc3ccccc3)C2=O)cc1 66.2%
COC(=O)c1ccc(C2C(Oc3ccccc3C)C(=O)N2CCc2ccc(OC)c(OC)c2)cc1 (stereo unspecified) 54.9%
CC(Sc1nc2ccccc2c(=O)n1Cc1ccco1)C(=O)c1ccccc1 (stereo unspecified) 88.2%

inhibition, inactive:
CCc1ccc(N2CC(C(=O)NC3=NCCS3)CC2=O)cc1 (stereo unspecified) 27.4%
COc1ccc(N(CC(=O)NC2CCCCCCC2)S(=O)(=O)c2c(C)nn(C)c2C)cc1 40.5%
CCn1c(=N)n(CC(=O)c2cccc(OC)c2)c2ccccc21 -13.2%
CCOC(=O)c1[nH]cnc1C(=O)NC1CCCCC1 28.5%
O=S(=O)(O)c1nc2ccccc2n1Cc1ccc(Cl)cc1 43.6%
Cc1cccc(NC(=O)C2CCCN2S(=O)(=O)c2ccc(F)cc2)c1C (stereo unspecified) -147%
CNC(=O)c1csc(-c2ccccc2)n1 13.2%
CCOc1cc(-c2cc(-c3ccc(OC)cc3)nc(N)c2C#N)ccc1O 47.2%
N=C(N)SCc1cccc2ccccc12 -24.4%
Cc1nc(-c2ccc(NC(=O)c3cccs3)cc2)cs1 20.2%
O=[N+]([O-])c1c(NCCO)cc(Sc2nc3ccccc3s2)c2nonc12 12.3%
COc1ccccc1NC1=NC(c2ccc(Cl)cc2)N=C(N)N1 (stereo unspecified) -7.5%
Oc1c(C(c2ccccn2)N2CCOCC2)ccc2cccnc12 (stereo unspecified) -11.4%
CC(C)c1ccc(N2CCN(C(=O)c3ccccc3NC(=O)/C=C(\C(=O)O)c3ccccc3)CC2)cc1 18%
COc1ccc2c3c(c(=O)oc2c1OCC(=O)C(C)(C)C)CCCC3 25.4%
O=C(Nc1ccc2c(c1)OCCO2)c1ccncc1 46.2%
N#CCSc1nc2ccc(N3CCOCC3)cc2c(=O)n1CCc1ccccc1 30.9%
c1ccc(-c2ccnc3nc(-n4cccc4)nn23)cc1 6.8%
COc1ccccc1C1=Nc2cccc3cccc(c23)N1 24%
CCC(=O)Nc1cccc(NC(=O)CSc2nnnn2C2CCCC2)c1 16.4%
Cc1ccc2nc(NC3=NCN(CCc4ccccc4)CN3)nc(C)c2c1 -5.5%
O=c1c(-c2ccccc2)coc2c(CN3CCOCC3)c(O)ccc12 7.7%
Cc1cc(NC(=O)c2cnn3cccnc23)n(-c2ccccc2)n1 32%
O=C1c2ccccc2C(O)N1Cc1ccccc1Cl (stereo unspecified) -6.9%
O=S1(=O)C=C(SCCN2CCCC2)c2ccccc21 14%
CCc1c(C)n([O-])c2c([n+]1=O)CCCCC2 -11.5%
Cn1cnc([N+](=O)[O-])c1Sc1ccccc1 8.6%
CC(C)(C)NC(=O)Cn1nnc(-c2ccccc2Cl)n1 -42.7%
O=C(Nc1cccc2ncccc12)c1ccc(-c2ccc(Cl)cc2Cl)o1 5.6%
Cc1ccc(C(c2nnnn2CS(=O)(=O)c2ccc(C)cc2)N2CCC(C(N)=O)CC2)cc1 (stereo unspecified) 6.2%
O=C(CSc1nnc(-c2cccs2)n1Cc1ccccc1)N1CCc2ccccc2C1 48%
Cc1cc(C)nc(N2CCN(c3ncnc4c3oc3ccccc34)CC2)n1 -20.3%
COCc1cc(C(C)=O)ccc1OC -37.2%
CS(=O)(=O)N1CCN(C(=O)c2cc3ccccc3oc2=O)CC1 -3.6%
CCC(C)NC(=O)C1CCCN(C(=O)NC2CCCCC2)C1 (stereo unspecified) 19.9%
Cc1cccc(OCC(O)Cn2c(=N)n(CCN3CCOCC3)c3ccccc32)c1 (stereo unspecified) -8.4%
COc1ccc(C(=O)n2nc(-c3ccc(C)cc3)nc2N)cc1OC -9.5%
Cc1cc([N+](=O)[O-])c(N2CCC[C@@H]2C(=O)O)c([N+](=O)[O-])c1 5.1%
CCOc1ccc(Cn2nnc(C(=O)NCc3ccccc3)c2N)cc1 -2.2%
Cc1csc2ncc(C(=O)N(Cc3ccccc3)c3ccccn3)c(=O)n12 6.4%
CCC(=O)N1CCN=C1SCc1ccc(F)cc1 11%
O=C(Nc1ccc(NC(=O)c2cccs2)cn1)c1ccco1 23.5%
Cc1cccc(N2CCN(Cc3c(C)n(C)n(-c4ccccc4)c3=O)CC2)c1C -16.5%
CCC1C(C#N)=C(SC)NC2=C1C(=O)CC(C)(C)C2 (stereo unspecified) 19%
CCOC(=O)N1CCN(CC(=O)Nc2cc(C)nn2-c2nc3ccccc3s2)CC1 25.8%
CC(=O)Nc1ccc(S(=O)(=O)NCCc2ccccc2)cc1 49.5%
CCCOn1c(-n2nc(C)cc2C)nc2ccccc2c1=O 11.3%
Cc1ccc(S(=O)(=O)NCCN2CCOCC2)cc1C 21.9%
O=C(NCCN=C1NS(=O)(=O)c2ccccc21)c1ccc(S(=O)(=O)N2CCOCC2)cc1 46.2%
CCc1ccccc1NC(=O)c1cccs1 -6.7%
Cc1cc(C)cc(NC(=O)CSCc2cnn(-c3ccccc3)c2-n2cccc2)c1 44%
COCCCNC(NC(=O)c1ccc(C)cc1)C(Cl)(Cl)Cl (stereo unspecified) 4.7%
COc1cccc(-n2c(SCC(=O)NC3CCCCC3)nc3n[nH]c(C)c3c2=N)c1 19.4%
COc1ccc(CCNC(=O)CN2CCC(n3nnc4cc(F)ccc43)CC2)cc1OC 28.1%
COc1ccccc1NC1=NC2(CCCC2)N=C(N)N1 -4%
CS(=O)(=O)N(CC(=O)N1CCN(Cc2ccc3c(c2)OCO3)CC1)c1ccc2c(c1)OCO2 7.2%
CCCS(=O)(=O)N1CCC(C(=O)NCCCN(C)Cc2ccccc2)CC1 20.7%
Cc1nnc(N(Cc2ccco2)C(=O)c2ccno2)s1 11.2%
COc1ccc(Cl)cc1NC(=O)CN(C)C(=O)CNC(=O)C12CC3CC(CC(C3)C1)C2 44.8%
CC(Oc1ccc(Cl)cc1)c1ccnn1S(C)(=O)=O (stereo unspecified) 24.4%
O=C(O)c1cc(S(=O)(=O)N2CCCCCC2)c(Cl)cc1Cl 22.4%
O=C1c2ccccc2C2=Nc3ccccc3SC(c3ccccc3F)C12 (stereo unspecified) 8.8%
O=C(OCC#CCSc1nnc(-c2ccncc2)o1)c1sc2ccccc2c1Cl 30.1%
NC(=O)CSc1oc(-c2cccs2)nc1S(=O)(=O)c1ccccc1 30.5%
Nc1c(-c2ccc(F)cc2)cnc2ncnn12 -25.1%
COc1ccc(/C=N/Nc2nc3ccccc3c(=O)[nH]2)cc1 9.9%
COc1ccccc1CSc1nc2ccccc2[nH]1 43.6%
CC1=C(C(N)=O)C(c2sccc2C)n2nnnc2N1 (stereo unspecified) -4.8%
COc1ccc(C(C#N)Nc2ccccc2C)cc1 (stereo unspecified) 4.4%
O=C(O)CCC(=O)NCc1ccc(C(=O)O)cc1 6.1%
CCCOC(=O)C1=C(C)NC2=C(C(=O)C(C(=O)OC)C(C)C2)C1c1ccc(N(C)C)cc1 (stereo unspecified) 18.1%
CCOC(=O)CCCNC(=O)CN1C(=O)NC(CCc2ccccc2)C1=O (stereo unspecified) -3.9%
CCc1nnc(NC(=O)CCC(=O)O)s1 -9.1%
O=C(COc1ccc2oc3c(c2c1)CCCC3)Nc1ccccn1 2.1%
O=C(c1ccc2c(c1)OCCO2)C1CCN(S(=O)(=O)c2cccc(F)c2)CC1 -18.3%
CN(C)c1ccnc2sc3c(=O)n(Cc4ccccc4)cnc3c12 49.6%
N#C/C=C\Oc1ccc(Cl)cc1N -10.4%

— PubChem BioAssay AID777 (Sanford-Burnham Center for Chemical Genomics, 2007)
